Assay [1] deals with Cytochrome P450 2D6 (Homo sapiens) (UniProt P10635). The experiment in a line: Cytochrome P450 family 2 subfamily D member 6 (CYP2D6) small molecule antagonists: luciferase biochemical (cell-free) qHTS assay (AID 1645840; active = well fitted curve in the direction sought with a large enough effect in the repeat runs; an effect the other way counts as inactive or inconclusive; note: nearly all actives have a fitted effect of over 55% in size; note: potency is the fitted concentration of half-maximal effect). The gist of the method:
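P450-Glo luminescent screen: recombinant CYP2D6 enzyme–proluciferin substrate mix preincubated with compound 10 min at room temperature, then NADPH regeneration added for 1 h at room temperature. Detection reagent added for 20 min; luciferin light read as relative luminescence units.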
(In general: qHTS replaces the single test concentration by a dilution series.)

In assay [2] the target is Cytochrome P450 2C9 (Homo sapiens) (UniProt P11712). Put plainly: Cytochrome P450 family 2 subfamily C member 9 (CYP2C9) small molecule antagonists: luciferase biochemical (cell-free) qHTS assay (AID 1645842; active = well fitted curve in the direction sought with a large enough effect in the repeat runs; an effect the other way counts as inactive or inconclusive; note: nearly all actives have a fitted effect of over 55% in size; note: potency is the fitted concentration of half-maximal effect). The gist of the method:
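Luminescence, after 20 min with luciferin detection reagent, reflected CYP2C9 turnover during a 1 h NADPH-driven reaction at 37C. Enzyme-substrate mix contained 0.4% bovine serum albumin and was preincubated with compound 10 min at room temperature.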

The target of assay [3] is Rap guanine nucleotide exchange factor 3 (Homo sapiens) (UniProt O95398). Put plainly: Confirmatory qHTS for antagonist of cAMP-regulated guanine nucleotide exchange factor 3 (EPAC1) (AID 1645880). Note: potency is the fitted concentration of half-maximal effect; nearly all actives have a fitted effect of over 55% in size. In short, it runs like this: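 Nucleotide exchange uses 100 nM EPAC1, 250 nM RAP1B-BODIPY-GDP and 50 uM GDP, with compounds in a concentration-titration series. After 5 min at room temperature, fluorescence (480 nm ex/540 nm em) is read every 5 min for 30 min. Data are normalized to control ATA and DMSO.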

The target is the same in assay [4]. Put plainly: Confirmatory qHTS for agonist of cAMP-regulated guanine nucleotide exchange factor 3 (EPAC1) (AID 1645881).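 Note: EPAC1 catalysed release of BODIPY-GDP from Rap1B seen as fluorescence loss; nearly all actives have a fitted effect of over 75% in size.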
The target of assay [5] is Rap guanine nucleotide exchange factor 4 (Homo sapiens) (UniProt Q8WZA2). The experiment in a line: Confirmatory qHTS for antagonist of cAMP-regulated guanine nucleotide exchange factor 4 (EPAC2) (AID 1645885). Note: nearly all actives have a fitted effect of over 25% in size.
The target of assay [6] is Rap guanine nucleotide exchange factor 3 (Homo sapiens) (UniProt O95398). The experiment in a line: Counterscreen qHTS for antagonist of cAMP-regulated guanine nucleotide exchange factor 3 (EPAC1) (AID 1645888).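 Note: fluorescence loss as bound BODIPY-GDP is released from Rap1B.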 The gist of the method:
(§1)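 Rap1B–BODIPY-GDP (250 nM) with 50 uM GDP; compounds pin-transferred to 9.74 nM–152 uM final (activator) or from 7.32 nM upwards (inhibitor). Fluorescence Ex/Em 480/540 nm read at 5 and 30 min, then after adding cAMP or buffer, at room temperature.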
(Counterscreens check selectivity or assay interference.)

For assay [7] the target is unchanged. The experiment in a line: Counterscreen qHTS for agonist of cAMP-regulated guanine nucleotide exchange factor 3 (EPAC1) (AID 1645889). Note: nearly all actives have a fitted effect of over 40% in size. The gist of the method: as §1
The target of assay [8] is Glutathione peroxidase 1 (Homo sapiens) (UniProt P07203). Put plainly: Primary qHTS Assay for Inhibitors of Recombinant Selenoprotein Glutathione Peroxidase 1 (GPX1) (AID 1845191). Note: nearly all actives have a fitted effect of over 65% in size. In short, it runs like this: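 GR-coupled assay: compounds preincubated 30 min at room temperature with GPX1, then reaction started with CHP; final 10 nM GPX1, 1 mM GSH, 0.5 mM CHP, 0.5 mM NADPH, 100 nM GR, 0.01% BSA, pH 7.5 Tris buffer. NADPH fluorescence (340/450 nm) read at 0 and 15 min.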

Assay [9] has as its target Phospholipid hydroperoxide glutathione peroxidase GPX4 (Homo sapiens) (UniProt P36969). Put plainly: Primary qHTS Assay for Inhibitors of Recombinant Selenoprotein Glutathione Peroxidase 4 (GPX4) (AID 1845192). Note: nearly all actives have a fitted effect of over 65% in size. In short, it runs like this: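 GR-coupled assay: recombinant GPX4 preincubated 30 min with compound at room temperature; final 200 nM GPX4, 1 mM GSH, 0.5 mM cumene hydroperoxide, 0.5 mM NADPH, 100 nM GR, 0.01% BSA, pH 7.5 Tris. NADPH fluorescence (340/450 nm) read at 0 and 15 min.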

Assay [10] deals with Cytochrome P450 3A4 (Homo sapiens) (UniProt P08684). Put plainly: Cytochrome P450 family 3 subfamily A member 4 (CYP3A4) small molecule antagonists: luciferase qHTS assay (AID 1645841; active = well fitted curve in the direction sought with a large enough effect in the repeat runs; an effect the other way counts as inactive or inconclusive; note: nearly all actives have a fitted effect of over 45% in size). In short, it runs like this:
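P450-Glo CYP3A4 enzyme with proluciferin substrate preincubated 10 min with compound at room temperature, then NADPH regeneration 1 h. Luciferin detection reagent added for 20 min; luminescence recorded. Ketoconazole positive control.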

Assay [11] has as its target Rap guanine nucleotide exchange factor 4 (Homo sapiens) (UniProt Q8WZA2). The experiment in a line: Confirmatory qHTS for agonist of cAMP-regulated guanine nucleotide exchange factor 4 (EPAC2) (AID 1645884). Note: nearly all actives have a fitted effect of over 65% in size.
For assay [12], the target named is N-terminal Xaa-Pro-Lys N-methyltransferase 1 (Homo sapiens) (UniProt Q9BV86). The experiment in a line: Confirmatory qHTS for Inhibitors of N-terminal methyltransferase 1 (NTMT1): MTaseGlo Assay (AID 1645874). Note: nearly all actives have a fitted effect of over 65% in size. Note: potency is the fitted concentration of half-maximal effect. In short, it runs like this:
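NTMT1 (125 nM) preincubated 15 min with compound and 100 uM SAM, then 1 uM SPKRIA peptide added for 30 min at room temperature. SAH detected by MTase-Glo luminescence; normalized to no-enzyme and DMSO controls, fitted to 4-parameter Hill.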

Structures are written as SMILES. Inconclusive results are not listed. Activity calls are given as the source filed them. Unless noted, calls come from the whole dose curve; as a rule, active = well fitted curve in the direction sought with a large enough effect; inconclusive = small, poorly fitted or top-dose-only effect, or another doubt; inactive = no such curve, though single readings can be large; an effect the other way counts as inactive or inconclusive.

Sequence of Cytochrome P450 2D6 (Homo sapiens) (P10635 whole entry, looked up): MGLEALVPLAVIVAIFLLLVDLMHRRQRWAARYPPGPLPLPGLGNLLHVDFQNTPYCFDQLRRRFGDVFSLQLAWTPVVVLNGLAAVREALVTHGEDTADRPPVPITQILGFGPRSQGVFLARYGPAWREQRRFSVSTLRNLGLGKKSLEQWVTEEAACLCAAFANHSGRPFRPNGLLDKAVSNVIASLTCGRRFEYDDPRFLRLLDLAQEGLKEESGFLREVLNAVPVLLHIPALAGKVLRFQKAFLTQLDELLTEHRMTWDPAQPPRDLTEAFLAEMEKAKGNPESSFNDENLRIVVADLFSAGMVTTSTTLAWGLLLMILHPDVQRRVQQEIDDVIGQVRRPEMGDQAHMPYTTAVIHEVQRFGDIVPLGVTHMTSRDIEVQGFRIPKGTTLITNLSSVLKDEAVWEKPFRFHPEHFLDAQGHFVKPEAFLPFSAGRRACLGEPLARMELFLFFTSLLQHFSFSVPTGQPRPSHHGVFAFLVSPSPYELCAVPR
Sequence of Rap guanine nucleotide exchange factor 4 (Homo sapiens) (Q8WZA2 whole entry, looked up): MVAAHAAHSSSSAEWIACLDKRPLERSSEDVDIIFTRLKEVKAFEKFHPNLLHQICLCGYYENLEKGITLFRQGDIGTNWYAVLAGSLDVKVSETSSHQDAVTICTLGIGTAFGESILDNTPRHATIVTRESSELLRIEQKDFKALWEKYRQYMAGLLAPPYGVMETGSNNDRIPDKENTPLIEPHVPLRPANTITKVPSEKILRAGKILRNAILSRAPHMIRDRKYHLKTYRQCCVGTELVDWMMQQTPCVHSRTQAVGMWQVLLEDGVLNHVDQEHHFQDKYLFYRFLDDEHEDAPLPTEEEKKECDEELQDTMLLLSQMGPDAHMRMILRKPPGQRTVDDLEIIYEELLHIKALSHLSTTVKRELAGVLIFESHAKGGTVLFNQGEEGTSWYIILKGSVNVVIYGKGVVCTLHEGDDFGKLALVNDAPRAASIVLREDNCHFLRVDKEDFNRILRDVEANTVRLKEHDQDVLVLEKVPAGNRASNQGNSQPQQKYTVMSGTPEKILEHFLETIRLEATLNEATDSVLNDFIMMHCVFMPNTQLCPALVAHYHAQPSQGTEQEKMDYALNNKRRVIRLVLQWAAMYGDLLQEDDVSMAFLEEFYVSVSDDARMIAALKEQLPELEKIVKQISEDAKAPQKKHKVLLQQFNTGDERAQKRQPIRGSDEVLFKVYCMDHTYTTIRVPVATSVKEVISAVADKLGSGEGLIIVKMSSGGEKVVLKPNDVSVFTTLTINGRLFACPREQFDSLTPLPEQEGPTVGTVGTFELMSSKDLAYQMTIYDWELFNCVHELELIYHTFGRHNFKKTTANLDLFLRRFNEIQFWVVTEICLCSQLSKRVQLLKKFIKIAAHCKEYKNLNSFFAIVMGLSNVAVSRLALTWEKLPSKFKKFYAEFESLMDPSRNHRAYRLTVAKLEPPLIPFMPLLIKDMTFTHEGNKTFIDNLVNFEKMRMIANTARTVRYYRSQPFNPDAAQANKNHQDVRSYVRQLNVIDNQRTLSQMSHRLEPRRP
Sequence of N-terminal Xaa-Pro-Lys N-methyltransferase 1 (Homo sapiens) (Q9BV86 whole entry, looked up): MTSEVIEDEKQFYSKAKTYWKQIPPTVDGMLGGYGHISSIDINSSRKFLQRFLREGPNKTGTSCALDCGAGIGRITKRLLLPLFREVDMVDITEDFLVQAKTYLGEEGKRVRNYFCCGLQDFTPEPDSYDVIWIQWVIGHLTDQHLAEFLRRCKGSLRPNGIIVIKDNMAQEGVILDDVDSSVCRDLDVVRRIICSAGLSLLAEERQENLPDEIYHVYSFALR
Sequence of Cytochrome P450 2C9 (Homo sapiens) (P11712 whole entry, looked up): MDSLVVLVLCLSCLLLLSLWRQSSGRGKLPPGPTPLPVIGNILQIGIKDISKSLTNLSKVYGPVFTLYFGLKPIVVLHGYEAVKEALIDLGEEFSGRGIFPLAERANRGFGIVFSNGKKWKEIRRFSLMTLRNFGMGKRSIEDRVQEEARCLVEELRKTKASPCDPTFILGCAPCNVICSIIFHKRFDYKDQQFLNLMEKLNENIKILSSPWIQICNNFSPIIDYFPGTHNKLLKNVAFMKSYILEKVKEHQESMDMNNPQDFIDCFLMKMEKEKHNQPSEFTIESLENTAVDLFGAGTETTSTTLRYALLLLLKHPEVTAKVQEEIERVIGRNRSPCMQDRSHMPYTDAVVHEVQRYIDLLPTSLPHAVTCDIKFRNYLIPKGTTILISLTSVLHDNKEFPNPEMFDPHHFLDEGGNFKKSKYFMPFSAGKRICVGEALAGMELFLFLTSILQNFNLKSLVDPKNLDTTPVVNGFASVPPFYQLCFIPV
Sequence of Rap guanine nucleotide exchange factor 3 (Homo sapiens) (O95398 whole entry, looked up): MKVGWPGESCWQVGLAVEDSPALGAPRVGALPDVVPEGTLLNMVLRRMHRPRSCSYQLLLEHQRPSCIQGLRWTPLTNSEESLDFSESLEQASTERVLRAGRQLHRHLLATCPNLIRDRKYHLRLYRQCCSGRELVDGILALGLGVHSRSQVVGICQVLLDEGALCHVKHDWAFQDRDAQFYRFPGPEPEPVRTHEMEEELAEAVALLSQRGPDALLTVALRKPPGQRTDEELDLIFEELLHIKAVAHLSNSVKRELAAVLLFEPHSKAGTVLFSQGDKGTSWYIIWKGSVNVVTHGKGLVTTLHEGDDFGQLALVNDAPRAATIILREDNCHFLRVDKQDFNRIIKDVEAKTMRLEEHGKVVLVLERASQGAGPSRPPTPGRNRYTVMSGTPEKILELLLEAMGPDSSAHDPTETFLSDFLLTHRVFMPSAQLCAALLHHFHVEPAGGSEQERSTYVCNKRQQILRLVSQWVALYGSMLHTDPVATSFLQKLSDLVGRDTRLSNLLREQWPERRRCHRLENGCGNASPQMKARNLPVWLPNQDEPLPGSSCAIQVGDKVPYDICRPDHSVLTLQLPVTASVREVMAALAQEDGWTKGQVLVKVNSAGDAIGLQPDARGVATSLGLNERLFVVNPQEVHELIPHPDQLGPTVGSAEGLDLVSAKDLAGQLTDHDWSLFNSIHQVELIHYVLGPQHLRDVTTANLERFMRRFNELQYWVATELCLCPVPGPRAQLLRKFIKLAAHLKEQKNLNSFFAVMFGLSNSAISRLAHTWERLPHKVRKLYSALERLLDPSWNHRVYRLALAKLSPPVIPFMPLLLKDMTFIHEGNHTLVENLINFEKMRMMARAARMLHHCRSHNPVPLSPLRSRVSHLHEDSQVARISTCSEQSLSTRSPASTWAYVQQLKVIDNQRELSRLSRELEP
Sequence of Phospholipid hydroperoxide glutathione peroxidase GPX4 (Homo sapiens) (P36969 whole entry, looked up): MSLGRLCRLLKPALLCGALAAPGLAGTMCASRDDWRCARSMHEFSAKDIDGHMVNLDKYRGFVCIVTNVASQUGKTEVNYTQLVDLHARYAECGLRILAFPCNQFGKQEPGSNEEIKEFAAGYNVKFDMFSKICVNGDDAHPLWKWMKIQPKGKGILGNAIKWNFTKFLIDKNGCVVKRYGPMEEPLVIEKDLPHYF
Sequence of Glutathione peroxidase 1 (Homo sapiens) (P07203 whole entry, looked up): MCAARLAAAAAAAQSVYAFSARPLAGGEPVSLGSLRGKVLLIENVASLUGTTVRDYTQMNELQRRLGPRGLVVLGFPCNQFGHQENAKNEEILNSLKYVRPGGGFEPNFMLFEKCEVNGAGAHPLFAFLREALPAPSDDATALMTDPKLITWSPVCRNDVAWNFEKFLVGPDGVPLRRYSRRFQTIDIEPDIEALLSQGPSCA
Sequence of Cytochrome P450 3A4 (Homo sapiens) (P08684 whole entry, looked up): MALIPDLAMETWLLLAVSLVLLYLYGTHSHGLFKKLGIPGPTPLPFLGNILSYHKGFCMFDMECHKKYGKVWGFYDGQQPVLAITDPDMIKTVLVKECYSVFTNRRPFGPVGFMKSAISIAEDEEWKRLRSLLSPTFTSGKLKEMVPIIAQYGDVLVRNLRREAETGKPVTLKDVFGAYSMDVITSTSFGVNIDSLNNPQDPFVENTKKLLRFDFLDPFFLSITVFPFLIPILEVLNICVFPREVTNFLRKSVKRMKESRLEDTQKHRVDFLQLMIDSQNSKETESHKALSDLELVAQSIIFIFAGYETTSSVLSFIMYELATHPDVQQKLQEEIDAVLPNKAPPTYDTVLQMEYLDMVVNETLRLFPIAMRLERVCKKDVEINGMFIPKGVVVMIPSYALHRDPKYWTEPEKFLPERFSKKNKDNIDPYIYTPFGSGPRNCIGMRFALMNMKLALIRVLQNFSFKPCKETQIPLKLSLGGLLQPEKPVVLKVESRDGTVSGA

For `Cc1cccn2c(=O)cc(CSc3nnc(NC(=O)COc4ccccc4)s3)nc12`, the Potency entry in [1], in assay [4], in assay [5], in assay [6] and in assay [7] was “inactive” throughout. In addition, the results for the Potency in assay [2] and in [3] were 6.74 µM (active) and 67.5 µM (active), respectively.
Consider `NCCNc1ccc(NCCN)c2c1C(=O)c1ccncc1C2=O`, for which the Potency in assay [1] is 2.68 µM (active). Also, the Potency result in assay [8] and in assay [9] was “inactive” in each case.
Turning to `Cc1nc2c(-c3ccccc3)c(C)[nH]n2c(=O)c1Cc1ccc(Br)cc1`, the Potency result in [10] was “inactive”.
With `Cc1ccc(/C=C2\C(=O)C3(C)CCC2C3(C)C)cc1` (stereo not drawn), the Potency entry in [1], in assay [8] and in assay [9] was “inactive” each time. Also, the Potency in assay [2] is 8.49 µM (active).
Consider `COc1ccc(CCNC(=O)Cn2nc(C)c3c(C)n(-c4ccc(C)cc4)nc3c2=O)c(OC)c1`, for which the Potency in assay [1] was 8.49 µM (active); in assay [2], 8.49 µM (active); in assay [3], 67.5 µM (active). Also, the Potency result in assay [4], in assay [11], in [6] and in [7] was “inactive” in each case. Moreover, in assay [5], the outcome is “inactive [at 12.7 µM]”.
As to `COc1ccc(C=CC(=O)O)cc1`, the Potency entry in assay [1], in [2], in assay [8] and in assay [9] was “inactive” throughout.
Take `COc1cc2nc(Nc3ccc(C)c(C)c3)nc(N)c2cc1OC`: in assay [12], the Potency was 39.8 µM (active).
`COc1cccc(NC(=O)CN(CCc2ccccc2)S(=O)(=O)c2ccc(Cl)cc2)c1`: the Potency in assay [12] was 8.51 µM (active).
Take `COc1ccc(Cl)cc1NC(=O)CN1C(=O)CSc2ccc(S(=O)(=O)N3CCCC3)cc21`: the Potency in [2] is 0.756 µM (active).
`COc1cc(-c2nc3ccc(Cl)cn3c2Nc2ccc3c(c2)OCCO3)ccc1O`: the Potency in assay [12] is 5.15 µM (active).
For `COc1ccc(C(=O)Oc2ccc(C(c3c(C)[nH][nH]c3=O)c3c(C)[nH][nH]c3=O)cc2OC)cc1`, in [2], the Potency is 3.38 µM (active).
Regarding `COC(=O)c1c(SCC(=O)Nc2ccccc2C(F)(F)F)[nH]c2ccc(Cl)cc2c1=O`, the Potency in [2] was 1.9 µM (active).
With `O=C(Nc1noc2ccccc12)c1ccc(F)cc1`, in assay [12], the Potency is 39.8 µM (active).
Turning to `CSc1ccc(/C=C/c2nc3ccccc3n2S(=O)(=O)c2cccc(Cl)c2)cc1`, the Potency in assay [12] is 8.51 µM (active).
For the compound `CC(C)(C)c1ccc(-c2nc(SCC(=O)Nc3ccc(Cl)cc3)[nH]c(=O)c2C#N)cc1`, the values for the Potency in assay [2] and in assay [3] were 3.01 µM (active) and 84.9 µM (active), respectively. Moreover, the Potency result in [4], in assay [11], in [5], in assay [6] and in assay [7] was “inactive” each time.
As for `COc1cc2c(NC3CCN(C(C)C)CC3)nc(N3CCCCCC3)nc2cc1OCCCN1CCCC1`, the Potency in assay [12] was 30.8 µM (active).
Consider `Cc1ccc2nc(-c3ccc(O)cc3)c(Nc3ccc(Cl)cc3)n2c1`, for which, in assay [12], the Potency entry was “inactive”.
Consider `Cc1c(Cl)ccc2sc(N3CCN(C(=O)C4CC4)CC3)nc12`, for which the Potency result in [12] was “inactive”.
Regarding `N[C@@H]1CCCCN(c2c(F)cc3c(=O)c(C(=O)O)cn(C4CC4)c3c2Cl)C1`, the Potency entry in [2], in assay [8] and in [9] was “inactive” in each case.

(Values after PubChem BioAssay (NCATS).)
